Screens deposited in PubChem BioAssay by National Center for Advancing Translational Sciences (NCATS).
Hits are enriched below; roughly 12% of the tested compounds scored in any of these assays.
Lassa entry inh: qHTS for Inhibitors of binding or entry into cells for Lassa Virus; 1.2% of 300,000 active; Lassa virus pseudotype entry inhibition, cell reporter; Potency, µM (series often up to 37.9 µM), actives largely listed as inhibitors; AID 540256, 2011; calls by dose curve; tested in HEK293 cells; note: nearly all actives have a fitted effect of over 50% in size
Shiga inhibitor: A qHTS for Small Molecule Inhibitors of Shiga Toxin; inhibition, % at 38.7 µM; Vero cells, Shiga toxin protein synthesis inhibition reporter; 9.2% of 290,000 active; in the data active = inhibition mostly above about 28%, no sharp cut-off; inactive = mostly below about 43%
Cycloheximide cs: Cycloheximide Counterscreen for Small Molecule Inhibitors of Shiga Toxin; cell reporter, cycloheximide protein synthesis inhibition counterscreen; max response, %; 12% of 300,000 active; in the data active = max response mostly above about 13%, no sharp cut-off; inactive = mostly below about 14%; note: read at 38.3 µM for the half of the compounds with a filed dose
Marburg entry inh: qHTS for inhibitors of binding or entry into cells for Marburg Virus. AID 540276, 2011. Marburg virus pseudotyped entry inhibition, cell reporter. Potency, µM (top dose mostly 37.8 µM), hits mostly inhibitors. 1.8% of 300,000 active; calls by dose curve; tested in HEK293 cells
Large screens that a line does not name were inactive.

O=C(COc1ccc(S(=O)(=O)N2CCOCC2)cc1Cl)NCC1CCCO1 (centres undefined)	Lassa entry inh inconclusive
CN(/C=C/C(=C\C=[N+](C)c1ccccc1)OCCCS(=O)(=O)[O-])c1ccccc1	none
CCc1ccc(NC(=O)N2CCCCCC2)cc1	Shiga inhibitor 87, Cycloheximide cs 49 (no result: Lassa entry inh, Marburg entry inh)
C=CCOc1ccc(/C=N/Nc2ccccn2)cc1OC	Shiga inhibitor 101, Cycloheximide cs 57, Marburg entry inh inconclusive
Cc1ccccc1N(C=O)c1ccccc1C	none (no result: Shiga inhibitor, Cycloheximide cs)
CC(C)c1ccc(OCC(=O)N(Cc2ccccc2)c2ccccn2)cc1	Lassa entry inh inconclusive, Cycloheximide cs 13.9
CC1CC=CC2C1C(=O)N(Cc1ccccc1)C2c1ccoc1 (centres undefined)	none (no result: Lassa entry inh, Marburg entry inh)
O=C(CN(Cc1ccccc1)C(=O)CCC(=O)Nc1nccs1)NCc1ccc(F)cc1	none
COc1ccc(NC(=O)C(=O)c2cn(CC(=O)N3CCCC3)c3ccccc23)cc1OC	Lassa entry inh inconclusive, Marburg entry inh inconclusive
CCc1c(C)nc2[nH]nc(-c3ccccc3)n2c1=O	Cycloheximide cs 15
O=C(Nc1ccc2nn(-c3ccccc3)nc2c1)c1cc2ccccc2o1	none (no result: Shiga inhibitor, Cycloheximide cs, Marburg entry inh)
COc1ccc(S(=O)(=O)N2CCN(CCc3ccccc3)CC2)cc1	none
Cc1c(C(=O)NCc2cccs2)oc2ccc(S(=O)(=O)N3CCOCC3)cc12	Marburg entry inh inconclusive
C/C(=C1/SC(N2CCCC2)=NC1=O)c1ccc(Br)cc1	Lassa entry inh 4.47µM, Marburg entry inh 4.47µM
CCCCc1cc2c(cn1)=C(OC(=O)c1cccs1)C(C)(OC(=O)CC)C(=O)C=2 (centres undefined)	none (no result: Lassa entry inh, Shiga inhibitor, Cycloheximide cs)
C/C(NC(=O)c1ccccc1F)=C1\C(=O)C[C@@H]2[C@H]1C2(C)C	Cycloheximide cs 14, Marburg entry inh inconclusive
CC(=O)Nc1cccc(C(=O)OC(C)C(=O)N2CCc3ccccc32)c1 (centres undefined)	none (no result: Shiga inhibitor, Cycloheximide cs)
COc1ccccc1N1CC(C)(C)C(=O)N(C(=O)c2ccc(Cl)cc2)C1=S	Lassa entry inh inconclusive, Marburg entry inh inconclusive
CCNC(=O)c1ccccc1CCc1ccccc1	none
COc1ccccc1OCC(=O)Nc1nnc(-c2ccco2)s1	Cycloheximide cs 47, Marburg entry inh inconclusive
Cc1ccc2oc(C(=O)Nc3sc4c(c3C(=O)NCc3ccccc3)CCCC4)cc(=O)c2c1	none (no result: Shiga inhibitor, Cycloheximide cs)
O=C(Nc1ccccc1)c1cccc(N2C(=O)C3C4C=CC(C5CC45)C3C2=O)c1 (centres undefined)	Lassa entry inh inconclusive, Marburg entry inh inconclusive
c1ccc(-c2nc3c([nH]2)CCc2nonc2-3)cc1	Shiga inhibitor 78, Cycloheximide cs 31, Marburg entry inh inconclusive
CC(C)(C)NC(=O)CCCSc1nc2ccccc2s1	Shiga inhibitor 72, Cycloheximide cs 47, Marburg entry inh inconclusive
C/C(CCN1CCCc2nc(C)c(C)cc21)=N\OC[C@@H](O)[C@@H]1O[C@@H]2OC(C)(C)O[C@@H]2[C@H]1O	none (no result: Lassa entry inh, Shiga inhibitor, Cycloheximide cs)
CCCn1nnnc1NCc1ccccc1C	none
CN1C/C(=C/c2ccsc2)C(=O)/C(=C/c2ccsc2)C1	Lassa entry inh inconclusive, Cycloheximide cs 63, Marburg entry inh 5µM
N#C/C(=C\c1ccc(N2CCOCC2)o1)C(=O)NC1CCCCC1	Shiga inhibitor 46.0, Cycloheximide cs 22.7, Marburg entry inh inconclusive
CC(=O)Nc1sc2c(c1CN1CCN(c3ccc(F)cc3)CC1)CCCC2	Lassa entry inh inconclusive, Marburg entry inh 10µM
COc1cc(/C=N\n2nnnc2N)ccc1O	none (no result: Lassa entry inh, Shiga inhibitor, Cycloheximide cs)
COc1ccccc1Nc1nc(N)nc(CSC(=S)N2CCCCC2)n1	Shiga inhibitor 59.2, Cycloheximide cs 31.3 (no result: Lassa entry inh, Marburg entry inh)
COc1cc2cc(C(=O)N/N=C/c3ccccc3Cl)[nH]c2cc1OC	none (no result: Lassa entry inh, Marburg entry inh)
COC(=O)c1ccccc1NC(=O)C1CC(c2ccccc2O)=NO1 (centres undefined)	none
O=C(NCC1(c2ccccc2)CCCC1)c1cccc(Br)c1	Lassa entry inh inconclusive, Marburg entry inh inconclusive
Cn1c(/C(C#N)=C/c2cccc(O)c2)nc2ccccc21	Cycloheximide cs 42.5, Marburg entry inh inconclusive
O=C(Cc1ccccc1[N+](=O)[O-])NCc1ccccc1Cl	Shiga inhibitor 95, Cycloheximide cs 55, Marburg entry inh inconclusive
O=C(N/N=C/c1ccccn1)c1cc(-c2ccc(Cl)cc2)nc2ccccc12	Lassa entry inh inconclusive, Marburg entry inh inconclusive
CCOc1ccc(N(CC(=O)Nc2ccc(C)c(Cl)c2)S(C)(=O)=O)cc1	Cycloheximide cs 24 (no result: Lassa entry inh, Marburg entry inh)
O=C(c1ccc2c(c1)CCN2S(=O)(=O)c1ccc(Cl)cc1)N1CCN(c2ccccc2)CC1	none (no result: Shiga inhibitor, Cycloheximide cs)
CC1CCN(C(=O)CSc2nc3c(c(=O)n2C)SCC3)CC1	Cycloheximide cs 18
COC(=O)[C@@H]1CCCN1C(=O)CCc1nnc(CCc2c[nH]c3ccccc23)o1	Shiga inhibitor 48.1, Cycloheximide cs 47.5
CS/C(N)=N/N=C/c1c(O)ccc2ccccc12	Shiga inhibitor 58, Cycloheximide cs 29 (no result: Lassa entry inh, Marburg entry inh)
Cc1ccc(N2C(=O)N(Cc3ccccc3C)c3ccccc3S2(=O)=O)cc1	Lassa entry inh inconclusive
